Source: PubChem BioAssay (Tox21)
Several values for one entry are separate records, joined by “and”; a condition that tells them apart may be missing. Equal values may be shown once. Inconclusive results are not listed. Entries that show only a call come without a potency. Activity calls are given as the source filed them. Unless noted, calls come from the whole dose curve.

Key:
[1] = Nuclear factor erythroid 2-related factor 2/antioxidant responsive element (Nrf2/ARE) small molecule agonists: qHTS cell viability counter screen in human keratinocytes (AID 1919968; active = well fitted curve in the direction sought with a large enough effect in the repeat runs; an effect the other way counts as inactive or inconclusive; note: nearly all actives have a fitted effect of over 55% in size; note: potency is the fitted concentration of half-maximal effect)
Method in brief: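 HaCaT ARE reporter line, 1,500 cells/well; 5 h settle, 37 C/5% CO2; cpd in DMSO pinned; 23 h exposure; CellTiter-Fluor, 1 h; fluorescence.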

[2] = Nuclear factor erythroid 2-related factor 2/antioxidant responsive element (Nrf2/ARE) small molecule agonists: luciferase reporter gene qHTS assay in human keratinocytes (AID 1919969); note: nearly all actives have a fitted effect of over 35% in size; note: potency is the fitted concentration of half-maximal effect
[3] = target: Gonadotropin-releasing hormone receptor (Homo sapiens) (UniProt P30968); assay: Human gonadotropin-releasing hormone receptor (GnRHR) small molecule agonists, calcium flux assay in GnRHR-HEK293 cells (AID 1920063); note: nearly all actives have a fitted effect of over 35% in size
Method in brief: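 GnRHR-HEK293, 1500 cells/well, 18 h 37 C/5% CO2; Ca dye 1 h 37 C; cpd pinned (DMSO), agonist mode; kinetic FL 480/540, 3 min, 1 s reads; 15 conc, n=3.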

[4] = target: KiSS-1 receptor (Homo sapiens) (UniProt Q969F8); assay: Human kisspeptin (KISS1R) small molecule agonists, calcium flux assay in KISS1R-HEK293 cells (AID 1920064; active = well fitted curve in the direction sought with a large enough effect in the repeat runs; an effect the other way counts as inactive or inconclusive)
Method in brief: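 Stable human KISS1R HEK293 line; 18 h plating, 37 C/5% CO2; calcium dye 1 h 37 C; compound pin transfer; kinetic fluorescence Ex/Em 480/540, 3 min.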

[5] = G protein-coupled receptor (GPCR) small molecule agonists, calcium flux assay: HEK293 wild type cell line counter screen (AID 1920065)
Method in brief: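 Kinetic fluorescence at Ex/Em 480/540, recorded every second over 3 min, served as the read-out after compound addition. Each compound was tested at 15 concentrations in triplicate on cells pre-loaded with calcium dye for 1 h.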

[6] = p53 small molecule agonists, cell-based qHTS assay with human liver microsomes (AID 1963577); note: potency is the fitted concentration of half-maximal effect;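 for activation: p53 response element beta-lactamase reporter cells with liver microsomes plus NADPH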
Method in brief: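 16 h, 37 C exposure of p53RE-bla cells to compounds with human liver microsomes and NADPH (0.5 mg/mL final each); detection via LiveBLAzer mixture, 2 h dark at room temperature.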

[7] = p53 small molecule agonists, cell-based qHTS assay with rat liver microsomes (AID 1963578)
Method in brief: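 With rat liver microsomes and NADPH present (0.5 mg/mL final each), p53RE-bla cells are treated with compound for 16 h at 37 C. LiveBLAzer detection mixture is then applied for 2 h at room temperature in the dark.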

[8] = p53 small molecule agonists, cell-based qHTS assay with rat liver microsomes: qHTS cell viability counter screen (AID 1963580); note: nearly all actives have a fitted effect of over 45% in size; note: potency is the fitted concentration of half-maximal effect
Method in brief: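 Intracellular ATP, by CellTiter-Glo luminescence, defines viability. HCT-116 p53RE-bla cells, 4,000 per well, were compound-treated in the presence of rat liver microsomes and NADPH for 16 h at 37 C.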

[9] = p53 small molecule agonists, cell-based qHTS assay: qHTS cell viability counter screen (AID 1963581); note: nearly all actives have a fitted effect of over 45% in size
Method in brief: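 HCT-116 p53RE-bla cells, 4,000/well, plated 5 h before compound pin transfer; 16 h at 37 C; bla substrate 2 h RT; then CellTiter-Glo, 30 min RT, luminescence.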

[10] = p53 small molecule agonists, cell-based qHTS assay (AID 1963582; active = well fitted activation curve with a large enough effect in the signal ratio in the repeat runs, not every such curve was filed as active; the % refers to the signal ratio; note: potency is the fitted concentration of half-maximal effect)
Method in brief: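 Reporter line: p53RE-bla. Pre-incubation 5 h, 37 C, 5% CO2; compound (DMSO, pin tool) 16 h, 37 C; B/G FRET substrate 2 h RT; fluorescence intensity read.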

[11] = target: 5-hydroxytryptamine receptor 2A (Homo sapiens) (UniProt P28223); assay: 5-hydroxytryptamine receptor 2A (HTR2A) small molecule antagonists, cell-based qHTS assay (AID 1963586); note: nearly all actives have a fitted effect of over 45% in size
Method in brief: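 Antagonist-mode intracellular calcium assay: DOI (4 nM) added after 5 min compound pre-incubation at room temperature to dye-loaded HTR2A-CHO cells. Fluorescence followed for 3 min, sampled every second.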

[12] = target: 5-hydroxytryptamine receptor 2A (Homo sapiens) (UniProt P28223); assay: 5-hydroxytryptamine receptor 2A (HTR2A) small molecule agonists, cell-based qHTS assay (AID 1963587); note: nearly all actives have a fitted effect of over 30% in size
Method in brief: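 Kinetic calcium-flux fluorescence (2 min, 1 sec intervals) after compound addition in agonist mode. HTR2A-CHO cells were cultured 18 h, then dye-loaded 1 h at 37 C.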

[13] = target: Muscarinic acetylcholine receptor M1 (Homo sapiens) (UniProt P11229); assay: Cholinergic receptor muscarinic 1 (CHRM1) small molecule antagonists, cell-based qHTS assay (AID 1963588); note: nearly all actives have a fitted effect of over 40% in size
Method in brief: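 CHRM1-CHO calcium-flux assay, antagonist mode. Cells were seeded 18 h, dye-loaded 1 h at 37 C and given compound for 5 min at RT, then acetylcholine was added at 50nM. FDSS fluorescence was read 3 min; 15 concentrations, three runs.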

[14] = target: Muscarinic acetylcholine receptor M1 (Homo sapiens) (UniProt P11229); assay: Cholinergic receptor muscarinic 1 (CHRM1) small molecule agonists, cell-based qHTS assay (AID 1963589); note: nearly all actives have a fitted effect of over 35% in size
Method in brief: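 Human M1 in stable CHO line; 18 h plating, 1 h dye load 37 C; cpd added (agonist mode); Ca2+ fluorescence kinetic read, 1 s intervals; 15 conc, 3 runs.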

[15] = cAMP Responsive Elements (CRE) small molecule agonists, cell-based qHTS assay (AID 1963590)
Method in brief: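 HEK 293T CRE-bla, 2,000 cells/well, 18 h preincubation 37 C/5% CO2; cpds (DMSO) pinned, 3 h; LiveBLAzer B/G FRET substrate, 2 h RT.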

[16] = cAMP Responsive Elements (CRE) small molecule antagonists, cell-based qHTS assay (AID 1963591; active = well fitted inhibition curve with a large enough effect in the signal ratio in the repeat runs, not every such curve was filed as active; the % refers to the signal ratio)
Method in brief: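 Beta-lactamase reporter read by FRET substrate (LiveBLAzer B/G) after 2 h at room temperature. CRE-bla HEK293T cells had received compound plus 0.25 uM (final) NKH477 for 3 h at 37 °C.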

[17] = target: D(2) dopamine receptor (Homo sapiens) (UniProt P14416); assay: Dopamine D2 receptor (DRD2) small molecule agonists, cell-based qHTS assay (AID 1963594); note: nearly all actives have a fitted effect of over 35% in size
Method in brief: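 cAMP accumulation in DRD2-HEK293 cells measured by HTRF after 1 h detection; compounds added 10 min before NKH477 (200nM […]) forskolin-analogue stimulation, 30 min at room temperature, with Ro20-1724 present at 0.1 mM final.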

[18] = target: D(2) dopamine receptor (Homo sapiens) (UniProt P14416); assay: Dopamine D2 receptor (DRD2) small molecule antagonists, cell-based qHTS assay (AID 1963595; active = well fitted inhibition curve with a large enough effect in the signal ratio in the repeat runs, with a control signal flat; the % refers to the signal ratio)
Method in brief: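 DRD2-HEK293; 0.1 mM Ro20-1724; cpd 10 min RT; NKH477 200 nM + quinpirole 12 nM, 30 min RT; HTRF cAMP (cAMP-d2/anti-cAMP cryptate), 665/620 nm ratio after 1 h.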

[19] = p53 small molecule agonists, cell-based qHTS assay with human liver microsomes: qHTS cell viability counter screen (AID 1963579); note: nearly all actives have a fitted effect of over 45% in size
Method in brief: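 In this multiplexed counter screen, the reporter plates were subsequently treated with CellTiter-Glo so that cell viability, reflected by luminescence, could be recorded for p53RE-bla cells dosed 16 h with compounds under microsomal activation (HLM and NADPH).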

[20] = target: Beta-2 adrenergic receptor (Homo sapiens) (UniProt P07550); assay: Adrenergic beta2 receptor (ADRB2) small molecule antagonists, cell-based qHTS assay (AID 1963592); note: series mostly up to about 92 µM; nearly all actives have a fitted effect of over 50% in size
Method in brief: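 Cells (CHO, stable ADRB2 overexpression) incubated 18-20hr at 37C; compounds added from DMSO; agonist mix (1nM isoproterenol, 100uM IBMX, 25uM Ro-20-1724) added; 0.5hr RT; d2-cAMP and anti-cAMP-cryptate added; 1hr RT; 665/615 nm read.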

KiSS-1 receptor (Homo sapiens), sequence (Q969F8 whole entry, looked up): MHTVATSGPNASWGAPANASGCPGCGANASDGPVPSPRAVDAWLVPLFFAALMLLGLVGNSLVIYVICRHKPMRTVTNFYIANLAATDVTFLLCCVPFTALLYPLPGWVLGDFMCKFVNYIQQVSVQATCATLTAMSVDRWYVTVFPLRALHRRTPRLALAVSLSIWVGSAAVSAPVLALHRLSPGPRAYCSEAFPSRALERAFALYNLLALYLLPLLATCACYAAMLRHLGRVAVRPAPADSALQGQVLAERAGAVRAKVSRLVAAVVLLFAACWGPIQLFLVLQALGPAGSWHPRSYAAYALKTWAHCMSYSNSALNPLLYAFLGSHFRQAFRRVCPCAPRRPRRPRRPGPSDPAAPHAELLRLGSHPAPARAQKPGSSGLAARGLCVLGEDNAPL
Beta-2 adrenergic receptor (Homo sapiens), sequence (P07550 whole entry, looked up): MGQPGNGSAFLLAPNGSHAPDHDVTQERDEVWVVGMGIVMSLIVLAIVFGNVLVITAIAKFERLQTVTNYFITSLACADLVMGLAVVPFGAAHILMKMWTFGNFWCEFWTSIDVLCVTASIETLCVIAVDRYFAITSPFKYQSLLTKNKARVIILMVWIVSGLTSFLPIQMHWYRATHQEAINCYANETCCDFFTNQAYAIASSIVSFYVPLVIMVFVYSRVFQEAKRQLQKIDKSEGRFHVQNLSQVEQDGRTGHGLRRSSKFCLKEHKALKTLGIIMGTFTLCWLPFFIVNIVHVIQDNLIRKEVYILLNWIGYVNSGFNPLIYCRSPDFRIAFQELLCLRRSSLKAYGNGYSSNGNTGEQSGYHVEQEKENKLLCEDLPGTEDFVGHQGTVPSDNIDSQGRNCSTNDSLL
5-hydroxytryptamine receptor 2A (Homo sapiens), sequence (P28223 whole entry, looked up): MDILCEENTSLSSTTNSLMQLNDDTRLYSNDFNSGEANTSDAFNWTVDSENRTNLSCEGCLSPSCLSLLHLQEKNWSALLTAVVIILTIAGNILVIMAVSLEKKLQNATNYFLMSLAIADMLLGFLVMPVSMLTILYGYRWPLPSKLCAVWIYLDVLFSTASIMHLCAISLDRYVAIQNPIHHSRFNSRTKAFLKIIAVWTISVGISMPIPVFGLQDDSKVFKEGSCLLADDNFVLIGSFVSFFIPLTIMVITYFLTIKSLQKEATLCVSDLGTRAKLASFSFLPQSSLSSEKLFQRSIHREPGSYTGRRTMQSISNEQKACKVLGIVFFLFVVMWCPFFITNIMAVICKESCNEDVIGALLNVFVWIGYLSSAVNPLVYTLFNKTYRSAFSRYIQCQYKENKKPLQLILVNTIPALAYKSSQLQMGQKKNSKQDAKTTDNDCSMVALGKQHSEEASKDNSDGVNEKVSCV
D(2) dopamine receptor (Homo sapiens), sequence (P14416 whole entry, looked up): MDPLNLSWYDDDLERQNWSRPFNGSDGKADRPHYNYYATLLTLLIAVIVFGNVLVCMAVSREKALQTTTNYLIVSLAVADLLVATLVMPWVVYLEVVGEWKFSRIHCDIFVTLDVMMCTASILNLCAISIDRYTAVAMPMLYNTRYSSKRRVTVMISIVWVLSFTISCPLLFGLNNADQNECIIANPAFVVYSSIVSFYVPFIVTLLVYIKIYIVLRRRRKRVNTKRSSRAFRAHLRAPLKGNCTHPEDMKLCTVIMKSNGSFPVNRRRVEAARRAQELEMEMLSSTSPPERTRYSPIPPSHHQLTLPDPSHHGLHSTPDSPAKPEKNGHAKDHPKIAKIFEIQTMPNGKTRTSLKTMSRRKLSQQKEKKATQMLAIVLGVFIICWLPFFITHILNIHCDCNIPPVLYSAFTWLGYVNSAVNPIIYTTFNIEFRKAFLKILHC
Muscarinic acetylcholine receptor M1 (Homo sapiens), sequence (P11229 whole entry, looked up): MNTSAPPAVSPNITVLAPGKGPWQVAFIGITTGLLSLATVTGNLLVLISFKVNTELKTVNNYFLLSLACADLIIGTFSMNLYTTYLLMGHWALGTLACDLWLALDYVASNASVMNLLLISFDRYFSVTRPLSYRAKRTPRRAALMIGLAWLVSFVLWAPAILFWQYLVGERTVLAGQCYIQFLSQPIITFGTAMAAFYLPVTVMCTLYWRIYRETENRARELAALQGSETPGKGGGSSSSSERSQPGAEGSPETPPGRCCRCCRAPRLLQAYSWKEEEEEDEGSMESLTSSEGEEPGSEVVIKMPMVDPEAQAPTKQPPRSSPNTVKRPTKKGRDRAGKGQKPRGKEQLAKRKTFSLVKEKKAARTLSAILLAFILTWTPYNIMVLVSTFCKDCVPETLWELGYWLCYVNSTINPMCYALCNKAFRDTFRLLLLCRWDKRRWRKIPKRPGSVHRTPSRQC
Gonadotropin-releasing hormone receptor (Homo sapiens), sequence (P30968 whole entry, looked up): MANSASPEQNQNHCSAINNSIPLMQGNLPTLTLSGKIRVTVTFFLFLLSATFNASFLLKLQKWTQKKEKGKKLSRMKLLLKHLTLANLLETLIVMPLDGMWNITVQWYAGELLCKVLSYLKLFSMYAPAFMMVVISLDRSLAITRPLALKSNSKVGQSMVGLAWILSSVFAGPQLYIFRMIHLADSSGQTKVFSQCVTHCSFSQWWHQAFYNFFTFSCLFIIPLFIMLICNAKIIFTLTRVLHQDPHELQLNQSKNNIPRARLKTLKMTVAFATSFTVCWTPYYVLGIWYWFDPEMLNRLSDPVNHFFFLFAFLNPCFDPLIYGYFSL

Row | SMILES | Potency [1] | Potency [2] | Potency [3] | Potency [4] | Potency [5] | Potency [6] | Potency [7] | Potency [8] | Potency [9] | Potency [10] | Potency [11] | Potency [12] | Potency [13] | Potency [14] | Potency [15] | Potency [16] | Potency [17] | Potency [18] | Potency [19] | Potency [20]
1 | CCCOC(=O)c1ccccc1C(=O)OCCC | inactive | inactive | inactive | inactive | inactive | inactive | inactive | inactive | inactive | inactive | inactive | inactive | inactive | inactive | inactive | inactive | inactive | inactive |  | 
2 | CCOC(=O)C(c1c(O)c2ccccc2oc1=O)c1c(O)c2ccccc2oc1=O | inactive | inactive | inactive | inactive | inactive | inactive | inactive |  | inactive |  | inactive | inactive |  | inactive | inactive | inactive |  | inactive | inactive | inactive
3 | CN1CSC(=S)N(C)C1 | 2.72 µM (active) | 1.21 µM (active) and 2.43 µM (active) | inactive | inactive | inactive | inactive | inactive | 20.3 µM (active) | inactive | inactive | inactive | inactive | inactive | inactive | inactive |  | inactive | inactive |  | inactive
4 | CC(C)(O)C#N | inactive | inactive | inactive | inactive | inactive | inactive | inactive |  | inactive | inactive | inactive | inactive |  | inactive | inactive | inactive | inactive | inactive | inactive | 
5 | COc1cc(OC)nc(NC(=O)NS(=O)(=O)c2ncccc2C(=O)N(C)C)n1 | inactive | inactive | inactive | inactive | inactive | inactive | inactive | inactive | inactive | inactive |  | inactive | inactive | inactive | inactive | inactive | inactive | inactive |  | inactive
6 | CC(C)C1(C)N=C(c2ncccc2C(=O)O)NC1=O (stereo not given) | inactive | inactive | inactive | inactive | inactive | inactive | inactive |  |  | inactive | inactive | inactive | inactive | inactive | inactive |  | inactive | inactive | inactive | inactive
7 | O=C(O)c1cc(Cl)ccc1Cl | inactive | inactive | inactive | inactive | inactive | inactive | inactive |  | inactive |  | inactive | inactive | inactive | inactive | inactive | inactive | inactive | inactive | inactive | inactive
8 | CCCCCON=O | inactive | inactive | inactive | inactive | inactive | inactive | inactive |  | inactive | inactive | inactive | inactive | inactive | inactive |  | inactive | inactive | inactive | inactive | inactive
9 | CCOP(=S)(OCC)OP(=S)(OCC)OCC | inactive | inactive | inactive | inactive | inactive | 18.2 µM (active) |  | inactive |  | inactive | inactive | inactive | inactive | inactive | inactive | inactive | inactive | inactive | inactive | inactive
10 | CCc1cc(C)cc(CC)c1-c1c(OC(=O)C(C)(C)C)n2n(c1=O)CCOCC2 | inactive | inactive | inactive | inactive | inactive | inactive |  | inactive | inactive | inactive | inactive | inactive | inactive | inactive | inactive | inactive | inactive | inactive | inactive | inactive
11 | CC[N+](=O)[O-] | inactive | inactive | inactive | inactive | inactive | inactive |  |  | inactive | inactive |  | inactive | inactive | inactive | inactive | inactive | inactive | inactive | inactive | inactive
12 | C=CC(=O)OCC(C)C | inactive | inactive | inactive | inactive | inactive | inactive |  | inactive | inactive | inactive | inactive | inactive | inactive | inactive |  | inactive | inactive | inactive | inactive | inactive
13 | CCCCNC(=O)n1c(NC(=O)OC)nc2ccccc21 | inactive | 54.2 µM (active) | inactive | inactive | inactive | inactive |  | inactive |  | 10.2 µM (active) | inactive | inactive |  | inactive | inactive | inactive | inactive | inactive | inactive | inactive
14 | CCOP(=O)(OCC)Oc1ccc([N+](=O)[O-])cc1 | inactive | inactive | inactive | inactive | inactive | 654 nM (active) and 513 nM (active) |  | inactive | inactive | inactive | inactive | inactive | inactive |  |  |  | inactive | inactive | inactive | inactive
15 | CNC(=O)O/N=C/C(C)(C)S(C)=O (stereo not given) | inactive | inactive | inactive | inactive | inactive | inactive |  | inactive | inactive | inactive | inactive | inactive | inactive | inactive | inactive | inactive | inactive | inactive | inactive | 
16 | Nc1ccc2ccccc2c1 | inactive | 37.2 µM (active) and 27.3 µM (active) | inactive | inactive | inactive | inactive |  | inactive | inactive | inactive | inactive |  | inactive | inactive | inactive | inactive | inactive | inactive | inactive | 
